We go through 40 compounds from PubChem BioAssay (Tox21).

Records with an inconclusive call do not appear. Active and inactive are the calls of the source. Calls follow the shape of the dose curve; as a rule, active = well fitted inhibition curve with a large enough effect in the signal ratio in the repeat runs (not every such curve was filed as active); inconclusive = weak or mixed curves, or effect the other way; inactive = no such curve, though single readings can be large or run the other way; the % refers to the signal ratio.
% is scaled to controls: 0 for no effect and ±100 for the full control effect.

Chain of Peroxisome proliferator-activated receptor delta (Homo sapiens) (Q03181 whole entry, looked up): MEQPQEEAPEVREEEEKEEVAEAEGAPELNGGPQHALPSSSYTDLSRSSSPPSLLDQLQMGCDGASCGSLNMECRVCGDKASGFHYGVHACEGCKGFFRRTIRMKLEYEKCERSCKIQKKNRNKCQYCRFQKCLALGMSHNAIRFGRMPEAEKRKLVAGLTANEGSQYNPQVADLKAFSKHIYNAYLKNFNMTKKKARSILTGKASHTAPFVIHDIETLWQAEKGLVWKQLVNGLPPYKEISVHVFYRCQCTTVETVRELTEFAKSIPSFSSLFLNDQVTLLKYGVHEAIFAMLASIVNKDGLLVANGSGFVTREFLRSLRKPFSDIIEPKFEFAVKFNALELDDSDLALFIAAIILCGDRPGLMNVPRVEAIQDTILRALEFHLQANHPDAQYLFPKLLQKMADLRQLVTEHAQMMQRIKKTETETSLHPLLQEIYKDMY

The target in the test is Peroxisome proliferator-activated receptor delta (Homo sapiens) (UniProt Q03181). Description: qHTS assay to identify small molecule antagonists of the peroxisome proliferator-activated receptor delta (PPARd) signaling pathway (AID 743215).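 Also: cells stimulated with agonist L165041 at 300 nM final during compound exposure.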 To be noted: HEK293H PPARd-UAS-bla, beta-lactamase FRET ratio, antagonist, 17 h; series mostly up to 62 µM. An excerpt:
U.S. Tox21 Program National Center for Advancing Translational Sciences [NCATS] NIH Chemical Genomics Center [NCGC] U.S. Environmental Protection Agency [EPA] National Institutes of Environmental Health Sciences [NIEHS] National Toxicology Program [NTP] U.S. Food and Drug Administration [FDA] Tox21 Assay Overview: The peroxisome proliferator-activated receptors (PPARs) are lipid-activated transcription factors of the nuclear receptor superfamily with three distinct subtypes namely PPAR alpha, PPAR delta (PPARd) and PPAR gamma. All these subtypes heterodimerizes with Retinoid X receptor (RXR) and have different physiological functions. […] To identify the compounds that inhibit PPAR-delta signaling, GeneBLAzer PPAR delta UAS-bla HEK293H cell line (Invitrogen, Carlsbad, CA, USA) containing a beta-lactamase reporter gene under the control of an Upstream Activator Sequence (UAS) was used to screen the Tox21 compound library.
Tox21 Assay Protocol Summary: PPARd-bla cells were dispensed at 3000 cells/5uL/well in 1536-well black wall/clear bottom plates using a Multidrop Combi (Thermo Fisher Scientific, Waltham, MA) dispenser. After the assay plates were incubated at 37 C and 5% CO2 for 5 h, 23 nL of compounds dissolved in DMSO, positive controls or DMSO only was transferred to the assay plate by a Pintool station (Kalypsys, San Diego, CA), followed by addition of 1ul L165041 (300 nM, final concentration in the wells). The assay plates were incubated at 37 C for 17 h, and then 1 uL of LiveBLAzerTM B/G FRET substrate was added using a Bioraptr Flying Reagent Dispenser (FRD) workstation (Beckman Coulter, Indianapolis, IN, USA). The assay plates were incubated at room temperature for 2 h and fluorescence intensity was measured by an Envision plate reader (PerkinElmer, Shelton, CT).
On to `CC(C)NCC(O)COc1cccc2[nH]ccc12` (stereo not given), for which the result was inactive.

On to `NC(CO)C(=O)NNCc1ccc(O)c(O)c1O` (stereo not given), for which the result was inactive.

Take `CN1CCN(CC(=O)N2c3ccccc3C(=O)Nc3cccnc32)CC1`: the ratio activity, negative = inhibition is 1.31% [at 6.26 µM] (inactive).

For `CN(C)CCOCCO`, the result was inactive.

As for `CCCCOCCOC(=O)COc1nc(Cl)c(Cl)cc1Cl`, the outcome was inactive.

For the compound `OC[C@H](Cc1cccc(O)c1)[C@H](CO)Cc1cccc(O)c1`, the result was inactive.

With `Nc1cccc(O)c1`, the outcome was inactive.

On to `C=CCCCCCCCCCCCC`, for which the result was inactive.

`Cc1ccsc1/C=C/C1=NCCCN1C`: the outcome was inactive.

For `O=C(NCCN1CCOCC1)c1ccc(Cl)cc1`, the outcome was inactive.

For the compound `COc1cc(NS(=O)(=O)c2ccc(N)cc2)nc(OC)n1`, the result was inactive.

For the compound `CC1(CO)CN(c2ccccc2)NC1=O` (stereo not given), the result was inactive.

With `N[C@@H](COP(=O)(O)O)C(=O)O`, the outcome was inactive.

On to `C=C(C)C(=O)OCCOP(=O)(O)OCCOC(=O)C(=C)C`, for which the outcome was inactive.

Regarding `Cc1nc2n(c(=O)c1CCN1CCC(c3noc4cc(F)ccc34)CC1)CCC[C@H]2O`, the outcome was inactive.

Take `CC(C)(C)c1nnc(NS(=O)(=O)c2ccc(N)cc2)s1`: the outcome was inactive.

Consider `C=C(C)C1CCC(C)(O)CC1` (stereo not given), for which the outcome was inactive.

On to `Cc1cccc2nccnc12`, for which the outcome was inactive.

`C=C(C)C(=O)OCC(C)(C)COC(=O)C(=C)C`: the outcome was inactive.

`COc1cc2c(cc1OC)C(=O)CC2`: the outcome was inactive.

As for `O=C(CS(=O)Cc1ccco1)NC/C=C\COc1cc(CN2CCCCC2)ccn1` (stereo not given), the result was inactive.

Consider `CCCCOC(=O)c1ccccc1`, for which the outcome was inactive.

For the compound `O=C1c2ccccc2C(=O)c2cc(S(=O)(=O)O)ccc21`, the result was inactive.

As for `CN=C(NC#N)Nc1ccc(C2=NNC(=O)CC2C)cc1` (stereo not given), the result was inactive.

Turning to `CC(C)CCCC(C)(C)O`, the outcome was inactive.

Regarding `O=C(O)c1ccc(Cl)cc1Cl`, the result was inactive.

With `O=S(=O)(O)c1ccc2cc(O)c(S(=O)(=O)O)cc2c1`, the result was inactive.

As for `CC(=O)c1sc(C)nc1C`, the result was inactive.

Take `CC(C)C(=O)OCCc1ccccc1`: the outcome was inactive.

For the compound `CC(C)(C)NC(N)=O`, the outcome was inactive.

Turning to `CCC(C)NC(N)=O` (stereo not given), the result was inactive.

Consider `CC(C)CC(=O)O`, for which the outcome was inactive.

As to `C[C@H](N)[C@H](O)c1cccc(O)c1`, the outcome was inactive.

As for `CC(=O)OC(C)OC(=O)C(C)c1ccc(-c2ccccc2)c(F)c1` (stereo not given), the outcome was inactive.

In the case of `CCCCCOC(=O)CCC`, the result was inactive.

In the case of `CCNC(=O)C1CC(C)CCC1C(C)C` (stereo not given), the outcome was inactive.

Turning to `ClCCCl`, the outcome was inactive.

Regarding `CN(CCOc1ccc(NS(C)(=O)=O)cc1)CCc1ccc(NS(C)(=O)=O)cc1`, the outcome was inactive.

Regarding `CC[C@H](C)C(=O)O[C@H]1C[C@H](O)C=C2C=C[C@H](C)[C@H](CC[C@@H](O)C[C@@H](O)CC(=O)O)[C@H]21`, the outcome was inactive.

With `O=C(OCc1ccccc1)C(=O)OCc1ccccc1`, the outcome was inactive.
